Screening results from PubChem BioAssay.
Wee1 stabilizer: Wee1 degradation inhibitors, primary screen, cell-based, HeLa, Wee1K328M-luciferase, luminescence; Wee1-like protein kinase (Homo sapiens), P30291; HeLa Luc-Wee1K328M stability; 100% = proteasome inhibitor MG132 effect; reporter increase, % at 5 µM; actives 1.2% (n = 220,000); AID 1321, 2008;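 active = activation above the mean of all tested compounds plus 3 SD, set per screening run, cut at about 8.8% in these data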;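 also: cells exposed to compound for 20 h before luminescence read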
Efa HMGR inh: inhibitors of E. faecalis class II HMGR, primary screen, biochemical, Enterococcus faecalis; HMG-CoA reductase (Enterococcus faecalis, mvaE); purified E. faecalis HMGR, NADPH absorbance 340 nm kinetic; inhibition, % at 10 µM; actives 0.41% (n = 190,000); AID 1066, 2008;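 active = inhibition above a set limit, the median over all tested compounds plus 3 SD, cut at about 9.5% in these data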;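 also: enzyme runs in reverse so mevalonate oxidation gives rising NADPH absorbance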
Hsp70 activator: Hsp70 transcriptional activators, primary screen, cell-based, HeLa, Hsp70 promoter luciferase, luminescence, 10 µM | actives 0.04% (n = 200,000) | AID 1203, 2008 | HeLa Hsp70 promoter luciferase reporter; scaled: vehicle 0, proteasome-inhibitor control 100% | activation, % at 10 µM;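 active = activation above the mean across all tested compounds plus 3 SD, cutoff set per campaign, cut at about 5.5% in these data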
PKD1 inh: inhibitors of human PKD1 kinase, biochemical, fluorescence polarization; Serine/threonine-protein kinase D1 (Homo sapiens), Q15139; inhibition, % (test concentration not listed); actives 0.056% (n = 200,000); PKD1 kinase fluorescence polarization assay; in the data active = inhibition above about 50%
Target sequence (Q15139 whole entry, looked up): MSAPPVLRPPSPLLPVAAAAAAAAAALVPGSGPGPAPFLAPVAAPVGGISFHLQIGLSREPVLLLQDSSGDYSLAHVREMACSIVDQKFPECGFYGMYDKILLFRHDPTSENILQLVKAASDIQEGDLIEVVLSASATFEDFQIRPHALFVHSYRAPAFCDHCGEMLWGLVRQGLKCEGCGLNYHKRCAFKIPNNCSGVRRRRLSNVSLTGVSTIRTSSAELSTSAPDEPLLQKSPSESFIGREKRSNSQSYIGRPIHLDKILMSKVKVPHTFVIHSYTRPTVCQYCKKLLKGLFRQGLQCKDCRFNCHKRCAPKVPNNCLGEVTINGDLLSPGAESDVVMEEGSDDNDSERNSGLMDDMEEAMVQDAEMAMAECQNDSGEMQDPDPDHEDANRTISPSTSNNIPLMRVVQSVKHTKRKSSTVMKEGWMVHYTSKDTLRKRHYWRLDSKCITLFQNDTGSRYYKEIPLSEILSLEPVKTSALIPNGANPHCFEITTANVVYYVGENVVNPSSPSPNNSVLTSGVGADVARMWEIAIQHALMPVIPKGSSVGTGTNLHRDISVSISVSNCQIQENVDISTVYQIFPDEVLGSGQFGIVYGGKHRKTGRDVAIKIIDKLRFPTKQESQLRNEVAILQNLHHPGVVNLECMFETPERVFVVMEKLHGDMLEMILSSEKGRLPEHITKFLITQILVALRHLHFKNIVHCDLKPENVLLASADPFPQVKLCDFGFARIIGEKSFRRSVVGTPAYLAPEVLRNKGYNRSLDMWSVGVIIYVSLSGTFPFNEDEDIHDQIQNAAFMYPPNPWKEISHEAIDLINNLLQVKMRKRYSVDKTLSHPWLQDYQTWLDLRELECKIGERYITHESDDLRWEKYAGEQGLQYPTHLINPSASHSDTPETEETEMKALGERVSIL
Arbovirus inh: antivirals against arbovirus infection, primary screen, cell-based, full library, 10K replicate subset | arbovirus infection cell-based antiviral screen | inhibition, % at 10 µM | actives 0.37% (n = 200,000) | AID 1251, 2008; in the data active = inhibition above about 30%
Wee1 degr conf: Wee1 degradation inhibitors, confirmation, cell-based, HeLa, Wee1K328M-luciferase, luminescence, triplicate; activation, % at 5 µM; shares compounds with Wee1 stabilizer; actives 4% (n = 1,100); HeLa Luc-Wee1K328M degradation; vehicle 0%, proteasome-blocked wells 100%; in the data active = activation above about 8.9%
A number is an active result; i = inactive; nt = not tested or not shown. This is a sample that favours compounds with a hit; in the whole collection about 2% have one here.

SMILES | Wee1 stabilizer | Efa HMGR inh | Hsp70 activator | PKD1 inh | Arbovirus inh | Wee1 degr conf
Cc1cc(S(=O)(=O)NCc2ccccc2)ccc1OCC(=O)NCC1CCCO1 (configuration not stated) | i | i | i | i | i | nt
CCOc1ccc(N=Nc2c(=O)[nH]n3c(=O)cc(C)[nH]c23)cc1 | i | i | i | i | i | nt
CN(C)CCCNc1oc(-c2ccccc2)nc1C#N | 14 | i | i | i | i | i
C=CCN=C1S/C(=C/c2ccc([N+](=O)[O-])cc2)C(=O)N1CC=C | i | nt | nt | nt | nt | nt
CCOc1ccccc1NC(=O)Nc1ccon1 | i | nt | nt | nt | nt | nt
N#CC(C#N)=CNc1cccnc1 | i | nt | nt | nt | nt | nt
Cc1nnc(SCC(=O)Nc2nsc(-c3ccc(C(C)(C)C)cc3)n2)s1 | 18.2 | i | i | i | i | i
CCN(CC)C(=O)CSCc1cnn(-c2ccccc2)c1-n1cccc1 | 16 | i | i | i | i | i
CC(C)Cn1c(N)c(C(=O)COC(=O)c2ccc([N+](=O)[O-])o2)c(=O)n(C)c1=O | 16 | i | i | i | i | i
COc1ccc(/C=N/NC(=O)c2ccn[nH]2)cc1CN1CCOCC1 | i | nt | nt | nt | nt | nt
CN(C)c1nc(N)nc(-c2nc3ccccc3s2)n1 | 12 | i | i | i | i | i
O=C/C(=C\Nc1ccc(Cl)cn1)c1nc2ccccc2o1 | i | i | i | i | i | nt
O=C(NC1CCCCC1)c1cc(Cl)ccc1[N+](=O)[O-] | 16 | i | i | i | i | i
CC(C)C(O)(C#CCN1CCCCC1)c1ccccc1 (configuration not stated) | 12.2 | i | i | i | i | i
O=C(CSc1ccc(Cl)cc1)NC1CCCC1 | i | i | i | i | i | nt
Cc1c(-c2ccccc2)oc2c(C(=O)OCC(=O)Nc3ccc(F)cc3)cccc2c1=O | i | i | i | i | i | nt
C=CCc1ccc(OCC(O)CO)c(OC)c1 (configuration not stated) | i | i | i | i | i | nt
Cc1cccc(N2CC(C(=O)O)CC2=O)c1C (configuration not stated) | i | nt | nt | nt | nt | nt
COc1ccc(N2CCN(C(c3ccc4ncccc4c3)c3nnnn3C(C)(C)C)CC2)cc1 (configuration not stated) | 11 | i | i | i | i | i
CN(Cc1cc2ccccc2[nH]c1=O)S(C)(=O)=O | 13 | i | i | i | i | i
COc1ccc(-n2nc3cc(C)c(NC(C)=O)cc3n2)cc1 | 12 | i | i | i | i | i
COC(=O)c1c(NC(NC(C)=O)C(Cl)(Cl)Cl)sc2c1CCCC2 (configuration not stated) | 13.9 | i | i | i | i | i
Cn1cc(CN2CCCC(CO)(Cc3cccc(Cl)c3)C2)cn1 (configuration not stated) | i | i | i | i | i | nt
COc1ccc2c(COC(=O)CC3Sc4ccccc4NC3=O)cc(=O)oc2c1 (configuration not stated) | 11.4 | i | i | i | i | i
O=C(CCCCn1c(=O)c2ccccc2n(Cc2ccccc2)c1=O)NC1CCN(Cc2ccccc2)CC1 | 11.1 | i | i | i | i | i
SMILES | Wee1 stabilizer | Efa HMGR inh | Hsp70 activator | PKD1 inh | Arbovirus inh | Wee1 degr conf
Cc1ccc(N2CCN(C(=O)N3CCOCC3)CC2)cc1C | 12 | i | i | i | i | i
CC(=O)N1CCC(=NNC(=O)c2cccs2)CC1 | i | i | i | i | i | nt
O=c1[nH]c2ccccc2nc1/C=C/c1ccc(O)cc1 | 11.3 | i | i | i | i | i
CCCC12CN3CCN(CC(C3)/C1=N\NC(=O)c1ccccc1N)C2 | i | i | i | i | i | nt
CCn1c(O)c(/C=C2\C=NN=C2c2ccccc2)sc1=S | i | nt | nt | nt | nt | nt
CCOc1ccc(-c2cc(C(=O)N3CCN(C)CC3)c3ccccc3n2)cc1 | 17.1 | i | i | i | i | i
Cc1ccc(-c2nc(=S)c3c(n2Cc2ccco2)CC(C)(C)OC3)cc1 | 12.7 | i | i | i | i | i
Cc1cc(C)n(/C(=C\N(C)C)C(=O)c2ccc(Cl)cc2)n1 | i | i | i | i | i | nt
